# Assay outcomes (PubChem BioAssay)
# Shown are actives, neighbours in structure and some others; about 18% of the full set was active somewhere.
# TGFb inhibitor = inhibitors of TGF-b signaling. HepG2 CAGA-GFP TGF-b/SMAD3 reporter, GFP fluorescence, 18 h; TGF-beta stimulated, 500 pg/mL final. Potency, µM (highest dose often 46.1 µM), without a hit: top-dose activity, negative = inhibition, hits mostly inhibitors. 1.2% of 410,000 active. AID 588855; further: potency means the concentration at half of the fitted maximal effect; on the % scale 0 is the no-effect control and ±100 the full control effect; nearly all actives have a fitted effect of over 65% in size
#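 First, reporter cells (HEPG2 CAGA-GFP) rested 2 h at 37 degrees C. Next, compounds were pinned in and TGF-beta added to 500 pg/mL final. After 18 h, GFP was imaged per cell and summed per well.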
# DT40 TDP1 no CPT = qHTS for Inhibitors of human tyrosyl-DNA phosphodiesterase 1 (TDP1): qHTS in cells in absence of CPT; DT40 Tdp1-/- hTDP1 cells, no CPT, ATP luminescence, 48 h; Potency, µM (top dose mostly 46.2 µM), inactives show at the top dose activity change, negative = growth inhibition, most hits filed as inhibitors; AID 686978, 2013; 15% of 420,000 active; further: potency means the concentration at half of the fitted maximal effect; on the % scale 0 is the no-effect control and ±100 the full control effect; nearly all actives have a fitted effect of over 55% in size
#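 Camptothecin absent (DMSO only). Human TDP1-complemented DT40 knockout cells, 400 cells/well, 37 °C for minimum 48 hr; ATP measured via CellTiter-Glo, 30 min dark incubation, luminescence.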
# DT40 TDP1 CPT = DT40-hTDP1 cell growth loss with CPT. chicken DT40 Tdp1-/-;hTDP1 cells + 20 nM CPT, ATP luminescence, 48 h. Potency, µM (doses to about 46.2 µM), inactives show top-dose activity change, negative = growth inhibition, hits mostly inhibitors. 12% of 420,000 active. AID 686979; further: potency means the concentration at half of the fitted maximal effect; on the % scale 0 is the no-effect control and ±100 the full control effect; nearly all actives have a fitted effect of over 55% in size
#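 Cell growth measured by CellTiter-Glo luminescence after a minimum 48 h, 37 C compound exposure with 20 nM CPT in Tdp1-knockout DT40 cells stably expressing hTDP1, seeded 400/well; qHTS titration format.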
# HepG2 viability = HepG2 cytotoxicity, counter-screen for TGF-b inhibitors; Potency, µM (top dose mostly 46.1 µM), inactives show at the highest dose activity change, negative = cytotoxicity, hits mostly cytotoxic; HepG2 CAGA-GFP viability, ATP luminescence, 18 h; AID 588856; 0.76% of 410,000 active; further: potency means the concentration at half of the fitted maximal effect
#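 CellTiter-Glo luminescence gave cytotoxicity after 18 hours at 37 degrees C. The cells were HepG2 CAGA-GFP in 1% FBS DMEM, stimulated with 500 pg/mL TGF-beta after compound addition. %Activity was normalised to no-cell wells (complete cell-killing) and DMSO (no toxicity), and curves were fitted and classified.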
# TDP1 inh = blocks human tyrosyl-DNA phosphodiesterase 1; Potency, µM (highest dose often 130 µM), for inactives: at the highest dose activity change, negative = inhibition, usual class: inhibitors; 0.28% of 350,000 active; AID 485290; recombinant TDP1, AlphaScreen DNA substrate cleavage; Q9NUW8; further: potency means the concentration at half of the fitted maximal effect; on the % scale 0 is the no-effect control and ±100 the full control effect; nearly all actives have a fitted effect of over 40% in size
# Target sequence (Q9NUW8 whole entry, looked up): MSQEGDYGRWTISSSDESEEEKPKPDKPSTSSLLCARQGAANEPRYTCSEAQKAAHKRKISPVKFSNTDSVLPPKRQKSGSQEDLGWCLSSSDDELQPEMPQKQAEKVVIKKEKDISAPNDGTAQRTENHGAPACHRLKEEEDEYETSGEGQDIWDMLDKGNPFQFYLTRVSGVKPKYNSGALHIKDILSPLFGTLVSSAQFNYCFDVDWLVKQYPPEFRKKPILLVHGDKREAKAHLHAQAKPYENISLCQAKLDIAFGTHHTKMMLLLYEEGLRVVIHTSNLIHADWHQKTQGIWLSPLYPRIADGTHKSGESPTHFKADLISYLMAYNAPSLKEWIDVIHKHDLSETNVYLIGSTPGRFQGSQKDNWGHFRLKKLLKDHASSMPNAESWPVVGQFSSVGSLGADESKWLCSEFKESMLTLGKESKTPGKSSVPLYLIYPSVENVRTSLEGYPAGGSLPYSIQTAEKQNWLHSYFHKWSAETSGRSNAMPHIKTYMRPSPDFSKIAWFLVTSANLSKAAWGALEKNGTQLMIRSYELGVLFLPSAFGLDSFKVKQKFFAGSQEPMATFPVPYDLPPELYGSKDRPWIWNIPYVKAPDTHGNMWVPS
#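 Signal: AlphaScreen proximity between streptavidin donor and anti-FITC acceptor beads on intact substrate. Reaction: Tdp1 1 nM, substrate 15 nM final, 5 min RT after 15 min compound preincubation.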
# IL1B secr inh = inflammasome signaling inhibition, IL-1 beta readout. THP-1 LPS/ATP IL-1B secretion, AlphaLISA, 16 h; stronger effect = lower value. activity change, % at 57.5 µM. 4.7% of 360,000 active. AID 743279; in the data active means activity change below about -50%; inconclusive means mostly about -30% to -49%; further: on the % scale 0 is the no-effect control and ±100 the full control effect
#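 Secreted IL-1B measured by AlphaLISA bead assay after 16 h compound exposure of THP-1 cells; compounds (final up to 57.5 uM) added 1 h before LPS (250 ng/mL) and ATP (1.25 mM) stimulation; lower signal means less secretion.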
# Active calls of the source: *; i = inactive; ? = inconclusive; · = not tested or not shown; [ ] = dose if it differs, or a comment. Unless noted, the call rests on the fitted dose curve; in most records, active means well fitted curve in the direction sought with a large enough effect; inconclusive means small, poorly fitted or top-dose-only effect, or another doubt; inactive means no such curve, though single readings can be large; an effect the other way counts as inactive or inconclusive.
SMILES,TGFb inhibitor,DT40 TDP1 no CPT,DT40 TDP1 CPT,HepG2 viability,TDP1 inh,IL1B secr inh
COc1ccccc1NC(=O)C1CCN(S(=O)(=O)c2ccc3c(c2)CC(C)N3C(C)=O)CC1 (centres undefined),7%,?,?,-1%,2%,36
O=C(NCc1ccccc1F)Nc1nnc([C@@H]2C[C@H](O)[C@@H](CO)O2)s1,0%,-2%,2%,8%,·,12
Nc1nonc1-c1nc2ccccc2n1Cc1cccc(Cl)c1,5%,10%,-6%,-13%,3%[12.3 µM],·
O=C(CN1C(=O)S/C(=C/c2cc(Br)cs2)C1=O)N1CCOCC1,-2%,-29%,3%,-7%,-3%,-8
CC(=O)Nc1ccccc1-c1nc2ccccc2n(C(C)C(=O)Nc2ccccc2C(F)(F)F)c1=O (centres undefined),-1%,?,-28%,8%,3%,·
CCOC(=O)[C@@H]1[C@H]2COc3ccc(Br)cc3[C@@H]2N2C(=O)N(c3ccc(Cl)cc3)C(=O)[C@@]12C,-3%,16µM*,21µM*,5%,2%,0
Cc1ccc(CCNC(=O)c2cc3c(s2)-c2ccccc2OC3)cc1,-5%,?,?,2%,40µM*,·
Cc1ccc(/C=N/NC(=O)C2COc3ccccc3O2)s1 (centres undefined),1%,1.6µM*,1.2µM*,-5%,-14%,-12
CC(=O)Nc1ccc(S(=O)(=O)Nc2cc(-c3cn4ccccc4n3)ccc2C)cc1,9%,21µM*,?,-22%,7%,·
COC(=O)CSc1[nH]c2ccc(F)cc2c1[N+](=O)[O-],?,?,21µM*,-61%,5%,0
Cc1cc(C)cc(NC(=O)CSc2nc(-c3cccc(Cl)c3)nc3c2Cc2c(CO)cnc(C)c2O3)c1,-4%,-3%,-23%,-9%,5%,·
CCOCc1c(C(=O)Nc2ccc(OC)nc2)oc2ccccc12,-1%,18µM*,-23%,-1%,-10%,-1
CCOC(=O)c1cc2c(=O)n3ccccc3nc2n(CC(C)C)c1=NC(=O)COc1ccc(Cl)cc1,?,?,?,-13%,-3%,·
COc1ccc(-n2cnnc2SCC(=O)NC2CC2)cc1,-11%,9%,1%,13%,·,17
Cc1nc(NCc2ccccn2)c2ccccc2n1,-23%,10µM*,13µM*,2%,1%,-9
O=C(Nc1cccc(S(=O)(=O)Nc2ccc(Cl)cc2)c1)c1cc2c(s1)CCCC2,?,?,?,-82%,4%,-81*
CCc1ccc(CN(C)C(C)C(=O)NCc2ccccc2)cc1 (centres undefined),4%,7.3µM*,?,-12%,·,-1
CCc1nc2c(OCC3CCCCC3)cccn2c1N(C)C(=O)c1ccc(OC)cc1,?,18µM*,18µM*,-5%,·,·
Cc1cc(C(=O)N[C@H](c2ccccc2)[C@@]2(C)C[C@@H]2[C@@H](C)C(=O)Nc2ccc3ccccc3c2)n(C)n1,?,23µM*,?,-37%,5%,0
COC(=O)c1ccc(CSc2nc3ccc(S(=O)(=O)N4CCOCC4)cc3[nH]2)cc1,-13%,?,-26%,26%,-3%,?
COc1ccc(C#Cc2ccc3c(=O)c4ccccc4n(C)c3c2)cc1,1%,18µM*,?,-23%,·,34
CC1CCCCN1c1nc(-c2ccncc2)nc2ccccc12 (centres undefined),0%,18µM*,?,-69%,2%,-14
COc1cc2c(cc1OC)C(c1ccc(Cl)cc1)=NCC2,?,8.2µM*,16µM*,-18%,·,?
COc1ccc(/C=C/C(=O)ONC2=NCCCCC2)cc1OC,-19%,?,23µM*,-39%,3%,-6
COc1ccc(Cl)cc1NC(=O)CSc1nc(Nc2ccccc2)nc(N2CCOCC2)n1,-17%,18µM*,?,-21%,3%,-15
SMILES,TGFb inhibitor,DT40 TDP1 no CPT,DT40 TDP1 CPT,HepG2 viability,TDP1 inh,IL1B secr inh
COc1ccc(-n2nnc3c(=O)n(CC(=O)Nc4cc(C)on4)cnc32)cc1,1%,-8%,-2%,5%,-3%,8
C/C(=N\OCC(=O)N/N=C/c1ccc(C)cc1O)c1cccs1,-7%,4.1µM*,4.6µM*,-10%,8%,104
CC(C(=O)Nc1cccc([N+](=O)[O-])c1)N1CCN(C/C=C/c2ccccc2)CC1 (centres undefined),-15%,?,?,-22%,-3%,-72*
CCOC(=O)[C@]12CCC=C1N(CCC1=CCCCC1)C(=O)[C@H](CC(=O)NCCc1ccccc1OC)C2,·,?,?,·,·,-1
O=C1OC[C@H]2CCCN2C(=O)[C@@H](CC(=O)N(CCO)Cc2ccccc2)C/C=C\C[C@H]1Cc1ccc(F)cc1,?,18µM*,13µM*,-24%,2%,-23
CCSc1ccc(-c2nn(-c3ccccc3)cc2/C=C(/C#N)C(=O)NCCCOC)cc1,-28%,1%,-5%,-8%,-7%,19
Cc1cccc(N(CC(=O)NC2CC2)S(=O)(=O)c2ccc(Cl)cc2)c1,1%,-1%,-18%,0%,3%,i
CC(C)C(NS(=O)(=O)c1ccc2c(c1)C(C)(C)C(=O)N2C)C(=O)NCc1ccc(F)cc1 (centres undefined),4%,-5%,-15%,-6%,·,12
CCn1c(C(=O)N2CCC(C(=O)NCCc3ccccc3)CC2)cc2sccc21,?,26µM*,?,-20%,-5%,·
Cc1cccc2sc(N(Cc3cccnc3)C(=O)CCOc3ccccc3)nc12,?,?,?,-31%,5%,·
O=C(/C=C/c1ccccc1)NC(=S)Nc1ncccn1,3%,-20%,-3%,-3%,·,-14
O=C(Nc1ccc(NS(=O)(=O)c2ccccc2)cc1)c1ccc(Cl)cc1,6%,-12%,-21%,0%,1%,1
Clc1nc(NCc2cccs2)c2[nH]cnc2n1,17%,11µM*,13µM*,1%,1%,·
OC(c1cc(-c2cccc(Cl)c2)nc2ccccc12)C1CCCCN1 (centres undefined),?,2.6µM*,16µM*,-100%,·,-101*
COc1ccccc1N(C)S(=O)(=O)c1ccc(C(=O)Nc2cccc(S(=O)(=O)N3CCOCC3)c2)cc1,-26%,10µM*,?,-3%,·,-9
